These results are taken from PubChem BioAssay AID504333 (National Center for Advancing Translational Sciences (NCATS), 2011).

Hit rate of the full screen: of about 360,000 compounds, about 16,000 (4.4%) were called active. Inconclusive results (about 9%) are left out. This excerpt belongs to a sample that is enriched for actives. A number with no mark means an inactive call. The call rests on the fitted dose curve; in most records, active means well fitted inhibition curve with a large enough effect; inconclusive means small, poorly fitted or top-dose-only effect; inactive means no such curve, though single readings can be large or run the other way.
On the % scale 0 is the no-effect control and ±100 the full control effect; potency means the concentration at half of the fitted maximal effect.

The target in the assay is Bromodomain adjacent to zinc finger domain protein 2B (Homo sapiens) (UniProt Q9UIF8). Description: qHTS Assay for Inhibitors of BAZ2B. Further: nearly all actives have a fitted effect of over 60% in size. The conditions noted are these: AlphaScreen BAZ2B-H3K14Ac peptide displacement; series mostly up to 114 µM; activity change, negative = inhibition: at the top concentration. In short, it runs like this: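 BAZ2B (50 nM) with biotin-H3(5-23)K14Ac peptide (50 nM) in PBS pH 7.4, 0.01% Tween-20, preformed 30 min, then compound 30 min at room temperature; top concentration 110uM. AlphaScreen streptavidin donor/nickel chelate acceptor beads (10 ug/mL final), 20 min dark, signal read.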
Bromodomain adjacent to zinc finger domain protein 2B (Homo sapiens), sequence (Q9UIF8 whole entry, looked up, the tested form may be a part): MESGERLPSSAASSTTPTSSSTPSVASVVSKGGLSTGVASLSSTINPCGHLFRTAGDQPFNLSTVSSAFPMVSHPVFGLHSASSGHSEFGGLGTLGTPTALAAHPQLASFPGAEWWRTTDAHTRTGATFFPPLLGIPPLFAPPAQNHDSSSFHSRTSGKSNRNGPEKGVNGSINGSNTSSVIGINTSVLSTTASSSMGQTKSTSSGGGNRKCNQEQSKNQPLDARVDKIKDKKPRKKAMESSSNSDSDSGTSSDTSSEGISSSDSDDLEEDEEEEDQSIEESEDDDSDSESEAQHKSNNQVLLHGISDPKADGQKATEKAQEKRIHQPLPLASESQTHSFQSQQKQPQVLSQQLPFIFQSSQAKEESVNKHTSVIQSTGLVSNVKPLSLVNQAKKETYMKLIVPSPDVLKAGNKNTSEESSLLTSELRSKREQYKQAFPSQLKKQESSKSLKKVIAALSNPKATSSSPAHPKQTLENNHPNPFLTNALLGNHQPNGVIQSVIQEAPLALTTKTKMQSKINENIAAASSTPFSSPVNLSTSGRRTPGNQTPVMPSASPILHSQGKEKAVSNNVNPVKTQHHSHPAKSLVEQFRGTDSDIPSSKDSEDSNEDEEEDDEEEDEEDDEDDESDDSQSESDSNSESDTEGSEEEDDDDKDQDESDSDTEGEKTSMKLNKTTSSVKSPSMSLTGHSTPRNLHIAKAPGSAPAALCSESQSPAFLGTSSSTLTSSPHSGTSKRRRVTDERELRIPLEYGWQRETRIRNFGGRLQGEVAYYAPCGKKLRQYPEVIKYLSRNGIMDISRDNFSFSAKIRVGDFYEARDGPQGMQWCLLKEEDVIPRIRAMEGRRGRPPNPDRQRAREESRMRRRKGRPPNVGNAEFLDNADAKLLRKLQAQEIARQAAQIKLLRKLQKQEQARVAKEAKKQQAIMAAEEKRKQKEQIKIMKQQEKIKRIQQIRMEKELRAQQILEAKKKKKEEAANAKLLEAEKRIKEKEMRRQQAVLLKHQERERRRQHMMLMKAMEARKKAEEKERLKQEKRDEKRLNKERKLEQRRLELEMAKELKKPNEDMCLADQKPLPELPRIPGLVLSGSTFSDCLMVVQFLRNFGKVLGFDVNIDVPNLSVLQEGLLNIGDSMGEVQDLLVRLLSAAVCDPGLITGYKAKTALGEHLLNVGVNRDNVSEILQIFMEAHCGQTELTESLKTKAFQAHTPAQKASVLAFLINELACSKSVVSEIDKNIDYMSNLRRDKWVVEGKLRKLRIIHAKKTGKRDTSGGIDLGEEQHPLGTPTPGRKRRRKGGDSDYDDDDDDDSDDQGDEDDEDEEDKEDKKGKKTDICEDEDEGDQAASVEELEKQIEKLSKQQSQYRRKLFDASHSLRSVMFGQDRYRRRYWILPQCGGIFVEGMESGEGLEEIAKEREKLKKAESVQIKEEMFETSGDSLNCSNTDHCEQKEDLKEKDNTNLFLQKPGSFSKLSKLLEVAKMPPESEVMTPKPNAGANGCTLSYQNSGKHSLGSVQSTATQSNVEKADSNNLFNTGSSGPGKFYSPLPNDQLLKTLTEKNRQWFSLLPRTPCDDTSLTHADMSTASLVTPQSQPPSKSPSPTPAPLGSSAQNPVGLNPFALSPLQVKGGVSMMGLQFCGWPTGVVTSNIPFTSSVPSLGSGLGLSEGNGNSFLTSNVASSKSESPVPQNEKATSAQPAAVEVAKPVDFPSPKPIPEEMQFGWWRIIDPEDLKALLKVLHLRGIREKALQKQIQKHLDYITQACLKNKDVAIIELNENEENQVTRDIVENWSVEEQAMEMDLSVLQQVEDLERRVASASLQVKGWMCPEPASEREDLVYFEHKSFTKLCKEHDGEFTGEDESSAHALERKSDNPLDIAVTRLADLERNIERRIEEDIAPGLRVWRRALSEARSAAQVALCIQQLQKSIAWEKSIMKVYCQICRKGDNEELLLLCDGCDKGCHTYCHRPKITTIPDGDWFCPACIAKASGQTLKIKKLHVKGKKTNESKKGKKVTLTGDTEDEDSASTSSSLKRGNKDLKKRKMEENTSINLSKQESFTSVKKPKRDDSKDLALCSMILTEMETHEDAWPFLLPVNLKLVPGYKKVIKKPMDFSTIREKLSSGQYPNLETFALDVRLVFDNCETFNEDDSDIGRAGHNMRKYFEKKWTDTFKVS
A general note: Quantitative high-throughput screening tests each substance at several concentrations.
In the case of `Fc1ccc(C(Nc2ccc(Cl)c(C(F)(F)F)c2)c2nnc(-c3ccccc3)o2)cc1` (centres undefined), the “activity change, negative = inhibition” value is 0.454%. With `CCCN(CCC)c1ccc(C(O)c2nnc(-c3ccccc3)o2)cc1` (centres undefined), the Potency was 31.6 µM (active). Consider `O=C(O)c1cscn1`, for which the Potency is 20 µM (active). As for `COC(=O)c1ccc(/C=N/N2C(C)CCCC2C)cc1` (centres undefined), the Potency is 56.2 µM (active).

Consider `C=CCNc1scc(-c2ccccc2)[n+]1CC=C`, for which the Potency was 10 µM (active). For `Cc1cccc(N2CCN(C(c3ccccc3)c3nnnn3CC3CCCO3)CC2)c1C` (centres undefined), the “activity change, negative = inhibition” value was -8.12%. Turning to `COc1cc(-n2c(C)nc3cc(C(=O)NCc4ccco4)ccc32)cc(OC)c1OC`, the Potency was 56.2 µM (active). As for `Cc1ccc2c(=O)c(C(=O)c3ccc(Cl)cc3)cn(CC(=O)NC3CCCCC3)c2n1`, the “activity change, negative = inhibition” value is 8.9% [at 57.1 µM].

Turning to `O=c1cc(Cn2nnc(-c3ccc(Cl)cc3)n2)nc2sccn12`, the “activity change, negative = inhibition” value is 13.1%. On the same count and under the same terms, to `CCc1nnc2c3ccccc3nc(N3CCN(c4ccc(C)cc4C)CC3)n12` belongs 4.68% [at 57.1 µM]. Still for that read-out and setting: to `Cc1ccccc1-c1nc(SCC(=O)N(C)c2ccccc2)c2c(=O)n(C)c(=O)n(C)c2n1` belongs 2.53%.

Take `COc1cc(/C=N/O)cc(Br)c1OCc1cccc(Cl)c1`: the “activity change, negative = inhibition” value is 0.334%. For the molecule `CCC(CC)c1nn2cc(-c3ccccc3)nc2s1`, the “activity change, negative = inhibition” value was 12.6%. Still for that read-out and setting: to `COc1cc(CN2CC(C)CC(C)C2)cc([N+](=O)[O-])c1O` (centres undefined) belongs -4.76%. Take `Cc1cc(C(=O)OCC(=O)NCc2ccco2)c(C)n1-c1ccccc1`: the “activity change, negative = inhibition” value is -116%. As for `CSc1nnc(SCc2nc3sc(C(=O)O)c(C)c3c(=O)[nH]2)s1`, the Potency was 50.1 µM (active).

With `Cc1ccccc1C(=O)Nc1ccc(N2CCCCCC2)cc1`, the Potency was 31.6 µM (active). As for `COc1ccc(OC)c(NC(=O)CSC2=Nc3ccccc3C3=NC(CC(=O)NCCc4ccccc4)C(=O)N23)c1` (centres undefined), the “activity change, negative = inhibition” value was -15.3%. Regarding `COc1ccc(OC)c(NC(=O)CN2CCCN(Cc3cc(C)ccc3C)S2(=O)=O)c1`, the “activity change, negative = inhibition” value is -18.8%.

Regarding `COc1cccc(NC(=O)CN2CCN(c3nc(-c4cccc(OC)c4)cs3)CC2)c1`, the “activity change, negative = inhibition” value was -10.8%. Consider `Cc1cc(/C=C2/SC(=O)N(CC(=O)OC(C)C)C2=O)c(C)n1C`, for which the “activity change, negative = inhibition” value is -4.3%. The same measure, in the same setting: to `COc1ccc(-c2nc3sc(CCNC(=O)C(C)(C)C)c(C)n3n2)cc1` belongs -0.378%. In the case of `O=C(NCc1ccccc1)C1CCN(S(=O)(=O)c2ccc3[nH]c(=O)ccc3c2)CC1`, the “activity change, negative = inhibition” value was 7.93%.

For the molecule `Fc1ccc(-c2nc(Nc3cccc(Cl)c3)nc3c2COc2ccccc2-3)cc1`, the “activity change, negative = inhibition” value is -17.8%. The same measure, in the same setting: in the case of `CSc1cccc(NC(=O)CN2C(=O)CCc3cc(S(=O)(=O)N4CCCCC4)ccc32)c1` it was -3.68%. As to `COc1ccc(OCCn2ccnc2C)cc1`, the Potency is 56.2 µM (active).

Regarding `O=C(CC(c1cccs1)N1Cc2ccccc2C1=O)Nc1ccc(F)cc1F` (centres undefined), the “activity change, negative = inhibition” value is -5.59%. Take `Cc1nnc(N/N=C/C2CC=CCC2)[nH]c1=O` (centres undefined): the “activity change, negative = inhibition” value was -7.79%. Take `COc1cccc(N2CCN(S(=O)(=O)c3cc(Br)cc4c3N(C(=O)C3CC3)CC4)CC2)c1`: the “activity change, negative = inhibition” value was -3.33%.

Regarding `CCOc1ccccc1/C=c1\sc2nc(-c3ccco3)nn2c1=O`, the Potency is 50.1 µM (active). Take `Cc1ccc(C)c(N2CCN(c3ccc4cc(S(=O)(=O)N5CCC(C)CC5)ccc4n3)CC2)c1`: the “activity change, negative = inhibition” value was -30.7%.

On to `Cc1cccc(N2CCN(c3c(CN4CCCC4)c(=O)oc4ccccc34)CC2)c1C`, for which the “activity change, negative = inhibition” value is -9.79%.

`CCOC(=O)CSC1=Nc2ccccc2C2=NC(CCC(=O)NCc3ccc(F)cc3)C(=O)N12` (centres undefined): the “activity change, negative = inhibition” value was 0.0886%. As to `NC(=O)C1CCN(C(=O)c2cccc(NC(=O)c3nsc4ccccc34)c2)CC1`, the “activity change, negative = inhibition” value is 4.68%. For `CCOC(=O)c1c(C)[nH]c(C)c1S(=O)(=O)N1CCCC(C(=O)NCc2ccccc2Cl)C1` (centres undefined), the “activity change, negative = inhibition” value was -21.1%. For `Cc1cccc(N2CCN(c3ccc(NC(=O)/C=C\C(=O)O)cc3)CC2)c1`, the Potency was 35.5 µM (active). As for `CCOc1ccccc1NC(=O)c1ccc2c(c1)CCN2S(=O)(=O)c1ccc(C)cc1`, the “activity change, negative = inhibition” value is -25.9%. For `CCOc1ccc(NCCC(=O)c2ccc3c(c2)OCO3)cc1`, the Potency was 39.8 µM (active). Regarding `Cc1cccc(C)c1-n1c(C)cc(/C=C2\C(=O)NN(c3ccccc3)C2=O)c1C`, the Potency was 14.1 µM (active).

For the molecule `CCOCCCNC(=O)c1c(NC(=O)Cc2coc3ccc(C)cc23)sc2c1CCC2`, the “activity change, negative = inhibition” value was -24%. Still for that read-out and setting: in the case of `Cc1ccc(NC(=O)Nc2ccccc2)c(Br)c1` it was -9.4%; in that of `Cc1oc2ncnc(N3CCOCC3)c2c1C(=O)NCCc1ccccc1`, 9.18% [at 57.1 µM].

With `COc1ccccc1CN1CCC(CNC(=O)c2cnn(-c3ccccc3Cl)c2C2CCN(C(=O)OC(C)(C)C)CC2)CC1`, the “activity change, negative = inhibition” value is -2.36% [at 57.1 µM]. Regarding `CCN1CCN(C(c2ccc(C)cc2)c2c(O)cc(C)n(Cc3ccco3)c2=O)CC1` (centres undefined), the “activity change, negative = inhibition” value is -18.2%.

With `COc1ccc(CCNC(=O)CCc2ccccc2O)cc1OC`, the “activity change, negative = inhibition” value was 11.6%.

With `COc1ccc(N2CCN(c3ccc([N+](=O)[O-])nc3)CC2)cc1`, the “activity change, negative = inhibition” value was 11.5%.

For `COc1ccc2c(c1)c(N1CCCC1=O)c(C(=O)Nc1ccccc1C(F)(F)F)n2C`, the “activity change, negative = inhibition” value is -13.3%. Same read-out and setting: in the case of `CCC(=O)Nc1ccc2nc(SCC(=O)N3CCc4ccccc43)sc2c1` it was -26.5%. Consider `CCOc1ccc(NC(=O)c2c(NCc3cccc(OC)c3OC)sc3c2CCC3)cc1`, for which the “activity change, negative = inhibition” value was -1.31%.
